Compounds without any hit were thinned out: in the full panel of roughly 79,000, 15% have a hit. No stated cut-off is given here; in the data, active means growth inhibition above about 70%; inactive means the rest.
How the values were obtained:
[1] = NCI Yeast Anticancer Drug Screen. Data for the rad50 strain (AID 155);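 further: 0% = growth of vehicle-only cultures of the same strain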; settings: S. cerevisiae rad50 strain growth inhibition; at 50.0 µM; active compounds read high
Method in brief: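 Genetically altered yeast (DNA repair pathway); compound treatment; growth inhibition vs vehicle ctrl.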

[2] = NCI Yeast Anticancer Drug Screen. Data for the mec2-1 strain (AID 157); settings: S. cerevisiae mec2-1 strain, at 50.0 µM, active compounds read high
Method in brief: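 Cells of the genetically defined mec2-1 yeast strain are incubated with test compound. Inhibition of growth is calculated against vehicle-treated controls.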

[3] = NCI Yeast Anticancer Drug Screen. Data for the sgs1 mgt1 strain (AID 161);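 further: 0% = growth of cultures given vehicle only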; settings: S. cerevisiae sgs1 mgt1 strain, at 50.0 µM, active compounds read high
Method in brief: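 Mutant yeast exposed to compound; growth scored against vehicle-only wells.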

[4] = NCI Yeast Anticancer Drug Screen. Data for the cln2 rad14 strain (AID 165);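 further: 0% = growth equal to vehicle treated cultures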; settings: S. cerevisiae cln2 rad14 strain, at 50.0 µM, active compounds read high
Method in brief: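 The screen exposed genetically defined yeast (cln2 rad14) to test compounds and scored growth inhibition relative to vehicle-treated controls.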

[5] = NCI Yeast Anticancer Drug Screen. Data for the bub3 strain (AID 167); settings: S. cerevisiae bub3 mutant strain, at 50.0 µM, active compounds read high
Method in brief: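 Yeast carrying a defined mutation is treated with each compound, and growth is compared with that of vehicle-exposed cells to give inhibition.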

[6] = NCI Yeast Anticancer Drug Screen. Data for the mlh1 rad18 strain (AID 175); settings: S. cerevisiae mlh1 rad18 strain growth inhibition; at 50.0 µM; active compounds read high
Method in brief: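 Compound-treated yeast growth, normalised to vehicle controls. Strain bears defined DNA repair mutations.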

Measured: growth inhibition

O=C(O)C(S)c1ccc2ccccc2c1 (centres undefined)
inactive: [1] 28.6% | [2] 19.9% | [3] 20.2% | [4] 18.6% | [5] 12.3% | [6] 13.2%

CCCCOC(=O)C(=O)/C(=C\n1c(=S)[nH]c2cc(C)ccc21)C(=O)C=C(C)C
inactive: [1] -15.6% | [2] -22% | [3] 3.05% | [4] -22.4% | [5] -10.7% | [6] -28.1%

C=C(C)C1CC=C(C)[C@](O)(C2(O)C[C@H](C(=C)C)CC=C2C)C1 (some centres undefined)
inactive: [1] -0.55% | [2] 6.95% | [3] 26.1% | [4] 23.9% | [5] 6.6% | [6] 9.65%

NC(=O)CS(=O)Cc1cccc(Br)c1 (centres undefined)
inactive: [1] -13.9% | [2] -11.2% | [3] -17.6% | [4] 7.35% | [5] -1.5% | [6] 6.5%

C/C=C/C(=O)OCCC(C)OC(=O)/C=C/C (centres undefined)
inactive: [1] 26.1% | [2] -30.4% | [3] 19.4% | [4] 17.4% | [5] 15.9% | [6] 5.25%

FC(F)(F)C1(C(F)(F)F)OI2(Br)(OC(C(F)(F)F)(C(F)(F)F)c3ccccc32)c2ccccc21
inactive: [1] -6.05% | [2] -0.25% | [3] -11.2% | [4] 21.2% | [5] -5.3% | [6] 27.1%

CCCCCCCCCC(O)CO (centres undefined)
inactive: [1] -20.6% | [2] -20.7% | [3] -23.8% | [4] 6.4% | [5] -10.6% | [6] -5.95%

CC(C)NC(=O)OCc1c(COC(=O)NC(C)C)c(S(=O)(=O)c2ccccc2)n2c1CCC2
inactive: [1] 11.5% | [2] 1.5% | [3] -20.6% | [4] 4.7% | [5] 1.35% | [6] 25.6%

OC(C(=S)N1CCCC1)(c1ccccc1)c1ccccc1
inactive: [1] 10.8% | [2] 17.3% | [3] 24.2% | [4] 8.45% | [5] 9.6% | [6] -0.6%

Cc1ccc(C(O)c2ccccc2)cc1 (centres undefined)
inactive: [1] 25.4% | [2] 6.55% | [3] 17.4% | [4] -61.6% | [5] 1.4% | [6] 9.5%

Oc1cccc(O)c1
inactive: [1] 0.8% | [2] -1% | [3] -1.1% | [4] -12.2% | [5] 1.75% | [6] 33.1%

O=C1c2ccccc2C(C(c2ccccc2)c2ccccc2)c2ccccc21
inactive: [1] -22% | [2] -18.6% | [3] -28.9% | [4] 8.45% | [5] 5.25% | [6] -14%

C[N+]1(C)CCC(O)CC1
inactive: [1] -5.5% | [2] 7.2% | [3] -3.1% | [4] -13.4% | [5] 14.9% | [6] 1%

CS/C(c1ccccc1)=[N+](\[O-])Cc1ccccc1
inactive: [1] 17.6% | [2] 9% | [3] -7.1% | [4] 8.5% | [5] -0.75% | [6] 3.15%

Cc1ccc(NC(=O)CCCC(=O)C(C#N)c2ccccc2Cl)cc1C (centres undefined)
inactive: [1] 0.15% | [2] -0.95% | [3] -5.75% | [4] -22.5% | [5] -10.1% | [6] -5.1%

NC(=S)NNC(=O)c1ccccc1
inactive: [1] -16.7% | [2] -10.6% | [3] -2.25% | [4] 9.65% | [5] 6.75% | [6] -2.55%

COc1cc([N+](=O)[O-])c(C)cc1Br
inactive: [1] 3.55% | [2] 3.75% | [3] 4.45% | [4] -18.3% | [5] -10.5% | [6] 9.45%

COC(=O)C1(Cc2ccccc2)Cc2ccccc2C1
inactive: [1] 24.7% | [2] 36.1% | [3] 36.4% | [4] 20.2% | [5] 55.4% | [6] 12.2%

CCOc1cc2ccc3c4cc(OC)c(OC)cc4cnc3c2cc1OCC
inactive: [1] -16.9% | [2] -17.4% | [3] -12.7% | [4] -0.4% | [5] -9.4% | [6] -18.9%
